# Laboratory results: PubChem BioAssay (Tox21)
# Inconclusive results are not listed. A call without a number means that no potency is given here. A number with no mark means an inactive call. The source made the active and inactive calls. Unless noted, calls follow the shape of the dose curve; as a rule, active = well fitted curve in the direction sought with a large enough effect in the repeat runs; inconclusive = weak or mixed curves; inactive = no such curve, though single readings can be large; an effect the other way counts as inactive or inconclusive.
# Assays:
# [1] = qHTS assay to identify small molecule antagonists of the estrogen related receptor (ERR) signaling pathway - cell viability counter screen (AID 1224818);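 also: series mostly up to about 46 µM; viability measured after 17.5 h of compound exposure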
# Method in brief: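 ERR reporter cells plated 6 h at 37 C/5% CO2, then compounds in DMSO pin-transferred and incubated 17.5 h at 37 C. Viability read as CellTiter-Fluor fluorescence after 30 min at 37 C.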
# [2] = qHTS assay to identify small molecule antagonists of the estrogen related receptor (ERR) signaling pathway (AID 1224819; also: nearly all actives have a fitted effect of over 50% in size; also: potency is read from the fitted curve at half-maximal effect)
# Method in brief: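 ERR reporter cells were plated at 2,000 cells/well and left 6 h at 37 C/5% CO2 before pin-tool transfer of compounds in DMSO. After 18 h at 37 C, One-Glo was added and luminescence was read 30 min later at room temperature.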
# [3] = qHTS assay to identify small molecule agonists of the estrogen related receptor (ERR) signaling pathway (AID 1224820)
# Method in brief: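 Quantitative HTS of the LOPAC library used NTP ERR reporter cells treated 18 h at 37 C. Signal is luminescence after One-Glo addition and a 30 min room-temperature incubation.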
# [4] = qHTS assay to identify small molecule antagonists of the estrogen related receptor signaling pathway with the pleiotropic PPARgamma coactivator (PGC) cell viability counter screen (AID 1224822; also: series mostly up to about 46 µM)
# Method in brief: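 PGC/ERR cells were seeded at 2,000 cells/well, rested 6 h at 37 C/5% CO2, then given compounds in DMSO by pin tool and incubated 17.5 h at 37 C. Viability came from CellTiter-Fluor fluorescence after 30 min.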
# [5] = qHTS assay to identify small molecule agonists of the estrogen related receptor signaling pathway with the pleiotropic PPARgamma coactivator (PGC) (AID 1224823)
# Method in brief: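 Cell-based luciferase assay in the NTP-supplied PGC/ERR line, 2,000 cells/well; 18 h compound exposure at 37 C, luminescence after One-Glo.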
# [6] = system: estrogen-related receptor alpha (ERRalpha) with PGC-1alpha coactivator, human; assay: qHTS assay to identify small molecule antagonists of the estrogen related receptor signaling pathway with the pleiotropic PPARgamma coactivator (PGC) (AID 1224821; calls by dose curve;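 also: series mostly up to about 46 µM; lower luminescence signal means antagonism of PGC/ERR signalling; nearly all actives have a fitted effect of over 50% in size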)
# Method in brief: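 Quantitative HTS for antagonism: PGC/ERR cells received compounds after 6 h attachment and were incubated 18 h at 37 C, with luminescence (One-Glo) as the endpoint.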
Compound,Potency [1],Potency [2],Potency [3],Potency [4],Potency [5],Potency [6]
CC[C@@]1(O)C(=O)OCc2c1cc1n(c2=O)Cc2cc3ccccc3nc2-1,inactive,123 nM (active),inactive,inactive,inactive,
CC(C)[C@H]1CN[C@H](C(=O)O)[C@H]1CC(=O)O,inactive,inactive,,inactive,inactive,inactive
C[N+]1(C)C2CCC1CC(OC(=O)c1c[nH]c3ccccc13)C2 (stereo not given),inactive,inactive,,inactive,inactive,inactive
